Measurements reported in PubChem BioAssay AID504444 (National Center for Advancing Translational Sciences (NCATS), 2011).
Hit rate of the full screen: of about 360,000 compounds, about 7,500 (2.1%) were called active. Inconclusive results (about 20%) are left out. Calls come from the whole dose curve; as a rule, active = well fitted inhibition curve with a large enough effect; inconclusive = small, poorly fitted or top-dose-only effect, or effect the other way; inactive = flat fitted curve, though single readings scatter. For the sample, actives were picked, then their nearest neighbours and some compounds at random.

Assay: Nrf2 qHTS screen for inhibitors; note: nearly all actives have a fitted effect of over 60% in size
Conditions: A549 ARE-Fluc reporter, luciferase luminescence, 18-24 h; series mostly up to 46 µM; activity change, negative = inhibition: at the top concentration
In short: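 A549 ARE_Fluc cells (5000/well, 5% FBS OPTI-MEM) pre-incubated 2 h, then treated with compounds 18-24 h at 37C/5% CO2 in concentration-response. CellTiter-Fluor viability read first; BugLite luciferase luminescence after 15 min at room temperature gives Nrf2 activity.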
% is set by controls: 0 for no effect and ±100 for the full control effect; potency is the fitted concentration of half-maximal effect.

| Structure (SMILES) | Potency | activity change, negative = inhibition |
| --- | --- | --- |
| Cc1ccc2ccc3c(c2n1)NS(=O)(=O)c1ccccc1-3 | 20.6 µM (active) | – |
| CCCNC(=O)C(CC)n1nc(CC)n2c(cc3oc(C)cc32)c1=O (stereo not drawn) | – | -22.5% (inactive) |
| Cc1cc2nnc(SCC(=O)N3CCN(c4ccccc4)CC3)n2c(N)n1 | – | 10.4% (inactive) |
| Cc1onc(-c2ccccc2Cl)c1C(=O)OCC(=O)c1ccccc1 | – | -9.9% (inactive) |
| COc1ccc(CCC(=O)Nc2ccc(Cl)c(S(=O)(=O)N3CCOCC3)c2)cc1OC | 18.4 µM (active) | – |
| COc1ccc(NC(=O)CN2CCCN(Cc3ccccc3)S2(=O)=O)cc1 | – | 13.6% (inactive) |
| O=C(NCc1ccccc1)c1cccc(NC(=O)C2CCCCC2)c1 | – | -2.53% (inactive) |
| O=C(CNC(=O)c1ccc(Cl)c(C(F)(F)F)c1)OC(C(=O)Nc1cc(C(F)(F)F)ccc1Cl)c1ccccc1 (stereo not drawn) | – | 17% (inactive) |
| Cc1ccc2nc(-c3ccc(O)cc3)c(Nc3ccc4c(c3)OCO4)n2c1 | – | 8.81% (inactive) |
| CC(=O)N1c2ccc(S(=O)(=O)N3CCC(C(=O)NCc4ccc(F)cc4)CC3)cc2CC1C (stereo not drawn) | – | -24.8% (inactive) |
| CCN(CC)S(=O)(=O)c1ccc(N(C)CCc2ccc(OC)c(OC)c2)nc1 | – | -2.74% (inactive) |
| CC/C(=C\c1ccc(Cl)cc1)c1ccncc1 | – | 10.8% (inactive) |
| CCCCNc1nc2c(c(=O)n(C)c(=O)n2C)n1Cc1cccc(OC)c1 | 5.8 µM (active) | – |
| COc1ccc(N(C)S(=O)(=O)c2cccc3nsnc23)cc1 | – | -6.36% (inactive) |
| O=C(c1ccc(Cl)c(S(=O)(=O)N2CCCCC2)c1)N1CCCCCC1 | – | -1.18% (inactive) |
| CCS(=O)(=O)c1nc(S(=O)(=O)c2ccc(C)cc2)c(NCc2ccc(Cl)cc2)s1 | – | -1.83% (inactive) |
| S=C(NCC1CCCO1)N1CCN(c2ccc(Cl)c(Cl)c2)CC1 (stereo not drawn) | 14.6 µM (active) | – |
| COCCOC(=O)c1[nH]c2c(c1C)C(=O)CC(c1ccc(OC)cc1)C2 (stereo not drawn) | – | 3.14% (inactive) |
| CCC(=O)N1CCc2cc(S(=O)(=O)NC(Cc3ccccc3)C(=O)NCc3ccccc3)ccc21 (stereo not drawn) | – | -2.93% (inactive) |
| COc1ccc(C(=O)C[n+]2ccc(N)c(C)c2C)cc1 | 5.8 µM (active) | – |
| O=[N+]([O-])c1ccccc1/C=C/CN1CCC(O)CC1 | – | -10.8% (inactive) |
| CC[n+]1cc(C)ccc1/C=C/c1ccc(N(C)C)cc1 | 4.11 µM (active) | – |
| COc1ccc(C(=O)OCC(=O)c2ccc(C)c(S(=O)(=O)N3CCOCC3)c2)cc1OC | 20.6 µM (active) | – |
| O=C(O)c1ccccc1C(=O)Nc1nc(-c2ccccc2)cs1 | – | 5.28% (inactive) |

| Structure (SMILES) | Potency | activity change, negative = inhibition |
| --- | --- | --- |
| CCOC(=O)C1=C(C)NC(=S)NC1c1cccs1 (stereo not drawn) | – | 7.07% (inactive) |
| Cc1ccccc1C(=O)O | – | -0.366% (inactive) |
| COc1cccc(-n2cc(C(=O)NCc3cccc(Cl)c3)c3ccccc3c2=O)c1 | – | -15.8% (inactive) |
| CCOc1ccc(C(=O)/C=C/c2cn(CC(O)CN3CCCCCC3)c3ccccc23)cc1 (stereo not drawn) | – | 22.8% (inactive) |
| Cc1cccc(NC(=O)c2cccc(C(F)(F)F)c2)c1 | – | 9.33% (inactive) |
| COc1ccc2c(c1)CCc1c(C(=O)Nc3cc(C)ccc3O)noc1-2 | – | 10.4% (inactive) |
| CC(C)(C)OC(=O)N1CCC(C(=O)Nc2cccc(C(=O)NCCc3ccccc3)c2)CC1 | – | -0.0845% (inactive) |
| CC1(C)CC(N2CCN(C(c3ccccc3)c3ccccc3)CC2)=CC(=[N+]2CCCCC2)C1 | 7.31 µM (active) | – |
| CC[N+]1(CC)CC2=Cc3ccccc3CC2C1 (stereo not drawn) | 23.1 µM (active) | – |
| NC1=NOC(=O)C1C1CCCCC1 (stereo not drawn) | – | -7.5% (inactive) |
| Cc1ccccc1-n1c(=O)c2ccccc2n(Cc2ccc(F)cc2)c1=O | – | 5.14% (inactive) |
| O=C(O)c1ccc(NC(=O)c2ccc(COc3ccc(Cl)cc3)o2)cc1 | – | 29.2% (inactive) |
| Cc1cccc(-n2ncc3c(=O)[nH]c(SCC(=O)Nc4cc(C)on4)nc32)c1 | – | -6.85% (inactive) |
| C=CCn1c(C)cc(C2=NNC(=NCC)SC2)c1C | 16.4 µM (active) | – |
| O=C(CCN1c2ccccc2Sc2ccccc21)Nc1ccccc1 | – | -4.56% (inactive) |
| O=C(CN1CCN(C(=S)NC2CCCC2)CC1)Nc1ccc(Oc2ccccc2)cc1 | 16.4 µM (active) | – |
| CCOC(=O)c1c(C)[nH]c(C)c1S(=O)(=O)N(C)CC(=O)N1CCN(c2ccccc2)CC1 | – | -24.4% (inactive) |
| CCOC(=O)C/C(C)=N\Nc1ccc([N+](=O)[O-])cc1[N+](=O)[O-] | – | -12.2% (inactive) |
| CC(C)c1cc(N=O)cc(C(C)C)c1O | – | 15.6% (inactive) |
| CC(=O)c1ccccc1NC(=O)C1CC(=O)N(c2ccc3c(c2)OCCO3)C1 (stereo not drawn) | – | 15.8% (inactive) |
| COc1ccc(CCNC(=O)c2ccccc2-c2ccccc2C(=O)O)cc1OC | – | -2.44% (inactive) |
| COc1ccccc1N1CCN(S(=O)(=O)c2ccc(Cl)cc2)CC1 | – | -28.2% (inactive) |
| Cc1cc(C)c(-c2csc(NC(=O)CCCc3nc4ccccc4c(=O)[nH]3)n2)c(C)c1 | 9.2 µM (active) | – |
| CCOc1cccc(NC(=O)CSc2ncc(-c3ccc(Cl)cc3)[nH]2)c1 | – | 10.8% (inactive) |

| Structure (SMILES) | Potency | activity change, negative = inhibition |
| --- | --- | --- |
| COC(=O)C(C)Sc1nc2c(c(=O)n(C)c(=O)n2C)n1Cc1cccc(C)c1 (stereo not drawn) | – | -11.1% (inactive) |
| CCCN(c1ccc(C(C)C)cc1)S(=O)(=O)c1c(C)[nH]c(=O)[nH]c1=O | 5.8 µM (active) | – |
| COc1ccccc1CNC(=O)C1CCN(S(=O)(=O)c2ccc3c(c2)CC(C)N3C(=O)C2CC2)CC1 (stereo not drawn) | – | 8.44% (inactive) |
| COC(=O)c1ccccc1NC(=O)c1cnn(-c2ccc(F)cc2)c1-n1cccc1 | – | 29.2% (inactive) |
| CCCNC(=O)c1ccc(N2CCC3(CC2)CC(c2ccc(Cl)cc2)=NO3)c([N+](=O)[O-])c1 | 23.1 µM (active) | – |
| Cc1cc(C(=O)NC2CCCc3c2cnn3-c2cccc(C)c2C)c(C)o1 (stereo not drawn) | 3.66 µM (active) | – |
| COc1ccccc1N1CC(C(=O)Nc2ccc(S(=O)(=O)N3CCOCC3)cc2)CC1=O (stereo not drawn) | – | 2.1% (inactive) |
| CCOc1ccc2[nH]c3nc(SCC(=O)NC4CCCC4)nnc3c2c1 | – | 3.92% (inactive) |
| CCN(CC)C(=O)c1sc(NC(=O)c2ccco2)c(C#N)c1C | – | 2.27% (inactive) |
| Cc1cccc(C=CC(=O)c2ccc(Cl)cc2)c1 | – | -8.77% (inactive) |
| CC(=O)OCC(=O)C1(O)CCC2C3CC(C)C4=CC(=O)CCC4(C)C3C(O)CC21C (stereo not drawn) | 0.082 µM (active) | – |
| COc1ccc(C2Nc3ccccc3C(=O)N2Cc2ccc(CNC(=O)CO)cc2)cc1COc1ccc(NC(C)=O)cc1 (stereo not drawn) | – | -24.4% (inactive) |
| O=C(N/N=C/c1ccoc1)c1ccc(Cl)cc1Cl | – | 15.2% (inactive) |
| CCc1cc2c(N3CCN(c4nnc(CC)s4)CC3)ncnc2s1 | 23.1 µM (active) | – |
| Cc1cccc(-c2nc(SCc3ccc(Br)cc3)n3[nH]c(=O)cc3n2)c1 | – | 8.24% (inactive) |
| CC(C)(C)c1ccc(S(=O)(=O)Nc2ccc(O)c(Sc3nc4ccccc4s3)c2)cc1 | – | 1.33% (inactive) |
| CC1CCCCN1S(=O)(=O)c1ccc(C(=O)Nc2nnc(-c3cccs3)o2)cc1 (stereo not drawn) | 13 µM (active) | – |
| O=C(NNC(=O)c1ccccc1O)c1ccccc1O | – | -25.8% (inactive) |
| CCOc1ccc(NC(=O)c2c(NC(=O)Cc3ccccc3)sc3c2CCC(C)C3)cc1 (stereo not drawn) | – | -14.5% (inactive) |
| CC1CCCC(NC(=O)c2cc(S(=O)(=O)N3CCCCC3)ccc2Cl)C1C (stereo not drawn) | – | 12.3% (inactive) |
| O=C(NNC(=O)c1ccc(-c2ccccc2)cc1)Nc1ccccc1 | – | 26.6% (inactive) |
| COc1ccc2[nH]c3c(C)c4cc[n+](C)cc4c(C)c3c2c1 | 8.2 µM (active) | – |
| COC(=O)c1ccccc1NC(=O)Cn1c(=O)cc(C)c2c(C)nn(-c3cccc(Cl)c3C)c21 | – | 19.2% (inactive) |
| CCOC(=O)Cc1csc(SCC(=O)Nc2ccc(C)cc2F)n1 | – | 2.45% (inactive) |

| Structure (SMILES) | Potency | activity change, negative = inhibition |
| --- | --- | --- |
| CC1CCCCN1CC(=O)N1CCCc2c1c(=O)oc1ccc(OCc3ccccc3)cc21 (stereo not drawn) | – | -15.1% (inactive) |
| O=C(COc1ccc(Cl)cc1)Nc1ccc(-c2nc3cc(Cl)ccc3o2)c(O)c1 | – | 5.35% (inactive) |
| O=C(NCCCc1ccccc1)c1ccc2c(c1)sc1nc(-c3ccc(F)cc3)cn12 | – | 11.3% (inactive) |
| COc1ccc(C(=O)Oc2cc(/C=N/NS(=O)(=O)c3ccc(C)cc3)ccc2OC)cc1 | 16.4 µM (active) | – |
| Cc1ccc(C(=O)NC2CCN(C#N)CC2)cc1 | – | 7.04% (inactive) |
| CCCOC(=O)c1[nH]c2c(c1C)C(=O)CC(c1cccs1)C2 (stereo not drawn) | – | 2.43% (inactive) |
| COc1ccc(CC2c3cc(OC)c(OC)cc3CC[N+]2(C)CCC(=O)OCCCCCOC(=O)CC[N+]2(C)CCc3cc(OC)c(OC)cc3C2Cc2ccc(OC)c(OC)c2)cc1OC (stereo not drawn) | – | 3.93% (inactive) |
| O=C1C=C(c2cccc(Cl)c2)C[C@@H](c2ccc(F)cc2)C1 | – | -1.21% (inactive) |
| NC(=O)c1c(NC(=O)CSc2nc(N)cc(=O)[nH]2)sc2c1CCCC2 | – | 1.73% (inactive) |
| COc1cc2c(cc1OC)C(c1ccncc1)CC(=O)N2 (stereo not drawn) | – | 9.55% (inactive) |
| COCCNC(=O)CSc1nc(-c2ccccc2)[nH]c1-c1ccc(C)cc1 | – | -5.73% (inactive) |
| COc1ccc(-c2ccc3c(c2)[C@@H]2C[C@H](N(C)S(=O)(=O)c4ccccc4)[C@H]([C@H](C)O)C(=O)N2CC3)cc1 | – | -25.2% (inactive) |
| Cc1ccc(/C=C(\C#N)C(=O)Nc2cc(C)ccc2C)cc1 | – | 5.62% (inactive) |
| CCc1nn(CC(=O)Nc2cc(C)cc(C)c2)c(=O)c2cc3sccc3n12 | – | 9.2% (inactive) |
| COc1ccc(CCNC(=O)c2nnc(CS(=O)(=O)c3ccccc3)o2)cc1OC | – | 1.63% (inactive) |
| Cc1ccc2oc3c(c(=O)c2c1)C(c1ccc(O)cc1)N(Cc1ccc2c(c1)OCO2)C3=O (stereo not drawn) | – | -8.81% (inactive) |
| COC(=O)[C@]1(Cc2ccccc2)N[C@H](CN(C)S(=O)(=O)c2ccc(OC(F)(F)F)cc2)[C@@H]2C(=O)N(C)C(=O)[C@@H]21 | – | -14.7% (inactive) |
| COc1ccc(CCC(=O)c2ccc(OC)cc2)cc1 | – | 5.47% (inactive) |
| COc1c(Cl)cc(C(=O)N(Cc2ccccc2F)C2CCS(=O)(=O)C2)cc1Cl (stereo not drawn) | – | 20.2% (inactive) |
| Cn1c(=O)c2c(nc(NCCc3ccccc3)n2Cc2ccccc2Br)n(C)c1=O | – | -3.57% (inactive) |
| Cc1ccc(C(=O)NNC(=O)c2ccncc2)cc1S(=O)(=O)N1CCCCC1 | – | -7.77% (inactive) |
